# The sample as a whole holds a higher share of hits than the screen did.
# Tg IFNy HTS – blocks Toxoplasma gondii growth in the presence of IFN-gamma; AID 1259416; Toxoplasma gondii growth in IFN-gamma-treated host cells; hits give low values; activity change, negative = inhibition, % (no concentration beside the values); hit rate 3.8% among 69,000; in the data active means activity change below about -70%, passing the limit was not always enough;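 further: host cells are HeLa cells infected with Toxoplasma gondii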
# Active calls of the source: *; i = inactive; ! = not active in a repeat.
SMILES,Tg IFNy HTS
CN(Cc1ccc(-n2cccn2)cc1)CC1CCC(N)CC1 (stereo not drawn),0.0
CC(C)N1CCc2c(c(COc3cccnc3)nn2CC2CC2)C1,-0.9
CC(c1cccc(-c2nccn2CCc2ccccn2)c1)N(C)C (stereo not drawn),-5.9
COc1cncc(-c2ccc(F)c(CO)c2)c1,-2.2
CC1(C(=O)NCc2ccc(F)cc2F)CCN(C(=O)c2ccc(C(C)(C)C)cc2)CC1,-90.8*
Cc1ccc(CN(CCCn2ccnc2)Cc2ccnc(N3CCN(C)CC3)n2)s1,37.3
CCOC(=O)N1CCC(NC(=O)c2oc3ccc4c(c3c2C)C(O)CC2(CCCCC2)O4)CC1 (stereo not drawn),-95.3*
COCCNC(=O)C[C@H]1CC[C@H]2[C@@H](COC[C@H](O)CN2Cc2ccc(Cl)c(Cl)c2)O1,16.1
Cc1oc(C2CCN(C(=O)Cc3c(F)cccc3Cl)CC2)nc1C(=O)N1CCCC1,-72.8*
O=C(OCCCCCOc1ccc(Cl)cc1)c1ccco1,-23.3
Cc1nc(-c2cccc(F)c2)sc1CCNC(=O)c1ccc(Cl)cc1,-4.4
OCCOc1ccc(CNc2n[nH]c(CC3CCCCC3)n2)cc1,90.6
Cc1ccc2[nH]c(-c3nc(CCN(C)C(=O)c4cccn4C)no3)cc2c1,47.9
COc1cc(C(=O)ON=C2C3CC4CC(C3)CC2C4)cc(OC)c1OC,-106.0*
COc1cc(C(=O)OCCCN2CCCN(CCCOC(=O)c3cc(OC)c(OC)c(OC)c3)CC2)cc(OC)c1OC,-7.4
Cc1ccc(Nc2nc(C(=O)NC3CCCCCC3)nc3ccccc23)cc1,-74.5*
CCCC(=O)Nc1ccc2c(c1)C(=O)N(C)C[C@H](OC)[C@H](C)CN(Cc1ccc(F)cc1)[C@H](C)CO2,26.5
Cc1cc(NC(=O)N2CCC(c3nc(C(=O)N(C)C)c(C)o3)CC2)ccc1Br,112.1
O=C(c1cccc2ccnn12)N1CCC[C@H]1CN1CCCC1,-11.0
COc1ccc2c(c1)NC1(CCN(S(=O)(=O)c3cc(C)c(C)cc3C)CC1)c1cccn1-2,-0.9
CN(C)C(=O)c1ccc(-c2ccc([C@@H]3[C@@H](CO)N4C(=O)CN(C(=O)CC5CC5)C[C@H]34)cc2)cc1,-10.2
Cc1ccc(CNC(=O)C(C)OC(=O)c2ccco2)cc1 (stereo not drawn),-3.9
CCCC(=O)Nc1ccc2c(c1)C(=O)N(C)C[C@@H](OC)[C@H](C)CN(C(=O)c1ccccn1)[C@H](C)CO2,3.8
O=C1OC(CN2CCOCC2)CN1/N=C/c1ccc([N+](=O)[O-])o1 (stereo not drawn),-11.5
CCOc1ccccc1-c1nc(Cc2nc(-c3ccc(OC)cc3)oc2C)no1,-92.7*
SMILES,Tg IFNy HTS
Brc1ccc2c(c1)C1C=CCC1C(C1CC=CCC1)N2 (stereo not drawn),27.1
O=C(Cn1ncc2c(N3CCN(c4ccccc4)CC3)ncnc21)Nc1cccc(Cl)c1,31.2
C[C@@H]1CN([C@H](C)CO)S(=O)(=O)c2ccc(C#CC(C)(C)O)cc2O[C@H]1CN(C)Cc1ccc(F)cc1,-115.7*
c1ccc(-c2cc3c(N4CCc5ccccc54)ncnc3s2)cc1,-42.7
Cc1nc(-c2ccccc2)sc1CCNC(=O)C(=O)Nc1ccc2c(c1)OCO2,-93.1*
Cc1cnc(-c2cnc(NCCNc3ccc(C#N)cn3)nc2-c2ccc(Cl)cc2Cl)[nH]1,19.2
COc1ccc(CC2(CO)CCN(C(=O)c3ccc4c(c3)OCO4)CC2)cc1,-18.8
CCc1ccccc1NC(=O)c1nnn(Cc2nc(-c3cccc(OC)c3OC)oc2C)c1C,-84.5*
CC(=O)N1CCC2(CCOCC2COc2cnccn2)CC1 (stereo not drawn),29.3
Cc1ccc(-c2nc3c(s2)CN(C(=O)NCc2ccccc2)CC3)cc1,-35.1
N#Cc1cc2c(cc1C#N)N1CCCc3cccc(c31)O2,-91.9*
Cc1ccc(CNC(=O)Cn2ncc3c(N4CCC(C)CC4)ncnc32)cc1,-94.2*
Clc1ccc(-c2nc(NCc3cccnc3)c3ccccc3n2)cc1,-74.7
COc1ccccc1-c1ccc2c(c1)[C@H]1[C@H](CCN1C(=O)C1CCC1)[C@@H](CO)N2,-76.3*
CCCNC(=O)N1CC2(C1)CN(S(C)(=O)=O)[C@H](CO)c1c2c2ccc(OC)cc2n1C,2.8
CNC(=S)Sc1ccc(F)cc1F,37.9
O=C(CCCN1CCN(c2ccccn2)CC1)c1ccc(F)cc1,8.6
CS(=O)(=O)N1CCc2c(nnn2CC2CC2)C1COCC1CC1 (stereo not drawn),2.9
CNC(=O)c1ccc(C2CCCN2c2nc(CCN)nc3ccccc23)s1 (stereo not drawn),30.5
COc1ccc(C2Sc3ccccc3N=C3c4ccccc4CCC32)cc1 (stereo not drawn),-65.4
O=C(Nc1ccc(F)cc1)c1c(O)c2cccnc2n(-c2cccc(F)c2)c1=O,60.4
Cc1ccc(C(=O)N2CC[C@@H](c3ccc4ccccc4c3)[C@H](O)C2)c(=O)n1C,1.5
CC12CCC3c4ccc(O)cc4CCC3C1C[C@H](O)[C@@H]2O (stereo partly drawn),8.2
C[C@@H]1CN([C@@H](C)CO)C(=O)CCCn2nncc2CO[C@H]1CN(C)C(=O)Nc1ccnc(N2CCOCC2)c1,-35.3
CCc1nc(OCC(=O)Nc2ccc(C)cc2C)c2ccccc2n1,13.5
SMILES,Tg IFNy HTS
Cc1ccc(NC(=O)C(=O)NCCc2sc(-c3cccc(F)c3)nc2C)cc1F,50.8
CC(C)NC(=O)C1(Cc2ccc(-c3ccsc3)cc2)CCN(C(=O)c2ccnn2C)C1 (stereo not drawn),-0.2
Cn1c(-c2ccccc2)cnc1SCC(=O)Nc1ccc(Cl)cc1,6.8
CCOC(=O)c1cnc2c(ccc3[nH]snc32)c1=O,-60.8
COC(=O)c1ccccc1NS(=O)(=O)c1cc2c3c(c1)CCN3C(=O)CC2,116.8
Cc1cccc(C(=O)N2CCc3c([nH]c4ccccc34)C2c2cccc(C)c2)c1 (stereo not drawn),i
CCOc1ccc(C2c3[nH]c4ccccc4c3CCN2C(=O)c2ccc(OC)cc2)cc1 (stereo not drawn),-76.2
O=C(Nc1ccccc1F)c1ccc2nnc(C3CCN(Cc4ccccc4)C3)n2c1 (stereo not drawn),-64.0
C[C@H](CO)N1C[C@H](C)[C@@H](CN(C)S(C)(=O)=O)Oc2ncc(-c3ccc(F)cc3)cc2C1=O,-13.1
COc1ccccc1-c1nc(Cc2noc(-c3ccccc3)n2)c(C)o1,116.4
COc1ccc(C(=O)NCCc2csc(-c3cccc(F)c3)n2)cc1,7.1
O=C(c1ccc2c(c1)CCC(=O)N2Cc1ccccc1)N1CCN(c2ccc(F)cc2)CC1,-107.6*
CCCC(C(=O)N1CCc2c(nc(N(C)C)nc2N(C)C)C1)n1cccc1 (stereo not drawn),-17.3
Oc1c(I)cc(I)c2cccnc12,-76.1*!
Cc1cc(C)n(C)c(=O)c1C(=O)Nc1ncc(Cc2ccccc2Cl)s1,-24.8
Fc1ccc(-c2nc(N3CCN(c4ccccn4)CC3)ncc2-c2ncc[nH]2)cc1,-92.3*
Fc1cccnc1OC[C@@]12CCO[C@H]1CCN(Cc1ccccn1)C2,11.7
CN1CC2(CCN(C(=O)c3ccccc3-n3cncn3)C2)OC1=O (stereo not drawn),79.3
CCCCCOC(=O)Nc1ccc(S(=O)(=O)Nc2ccc(Br)cc2)cc1,-86.8*

# Source: PubChem BioAssay
